Measured values reported in PMC10812921, “Transcriptional Coactivator BOB1 (OBF1, OCA-B) Modulates the Specificity of DNA Recognition by the POU-Domain Factors OCT1 and OCT2 in a Monomeric Configuration”.

The sequences below were run against POU1 (OCT1 POU domain) (human, UniProt P14859 260-458) (assay: EMSA-SELEX-seq; no BOB1; 20 mM Tris-HCl pH 7.6, 140 mM NaCl, 10% glycerol, 0.5 mM EDTA, 0.05% Triton X-100, 0.1 mg/mL BSA, 0.1 mg/mL poly(dI-dC), 5 mM DTT, room temperature, 20 min; high values mean tight binding). Conditions: protein: recombinant; dsDNA, one strand shown.
Sequence of POU1 (OCT1 POU domain) (P14859 260-458): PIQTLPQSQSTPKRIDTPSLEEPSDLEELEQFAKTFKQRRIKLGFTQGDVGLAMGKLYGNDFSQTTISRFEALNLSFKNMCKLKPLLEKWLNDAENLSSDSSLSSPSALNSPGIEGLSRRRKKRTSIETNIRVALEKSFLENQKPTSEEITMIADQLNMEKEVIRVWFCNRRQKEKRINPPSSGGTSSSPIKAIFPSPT
Summary of the method: (§1)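 A double-stranded random 35-nt library (300 ng, PCR-amplified) was incubated with 30 ng tagged POU-domain protein, with or without 28 ng coactivator protein, in 20 μL Tris–HCl pH 7.6 binding buffer for 20 min at RT. The proteins had been expressed in E. coli BL21, purified under denaturing conditions and renatured. Complex bands from native 6% PAGE were eluted and PCR-amplified over four rounds, then sequenced on Illumina. For binding preference, the percentage of sequenced 8-mers matching a motif pattern was calculated.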
ACTGAAAA was tested, and the binding signal was 0.0313 % of ANNNNAAN 8-mers. AGCGAAAG was tested, and the binding signal was 0.0248 % of ANNNNAAN 8-mers. In the case of AGAGCAAT, the binding signal is reported as 0.0355 % of ANNNNAAN 8-mers. ACAAAAAT was tested, and the binding signal was 0.0938 % of ANNNNAAN 8-mers. AGACGAAA was tested, and the binding signal was 0.0309 % of ANNNNAAN 8-mers. In the case of ATGCTAAG, the binding signal is reported as 0.149 % of ANNNNAAN 8-mers. In the case of AACCCAAT, the binding signal is reported as 0.0206 % of ANNNNAAN 8-mers. With AGCTGAAT the binding signal was 0.0561 % of ANNNNAAN 8-mers. ATCACAAG was tested, and the binding signal was 0.0225 % of ANNNNAAN 8-mers. With AACGGAAT the binding signal was 0.0698 % of ANNNNAAN 8-mers. AGTGTAAC was tested, and the binding signal was 0.0217 % of ANNNNAAN 8-mers. With AAGATAAT the binding signal was 0.138 % of ANNNNAAN 8-mers. With ATTGAAAT the binding signal was 0.257 % of ANNNNAAN 8-mers. With AAGGAAAT the binding signal was 0.199 % of ANNNNAAN 8-mers. For ACATGAAC, the binding signal was 0.0244 % of ANNNNAAN 8-mers. AGTCTAAA was tested, and the binding signal was 0.037 % of ANNNNAAN 8-mers. In the case of AATAGAAG, the binding signal is reported as 0.0534 % of ANNNNAAN 8-mers. In the case of AAGAAAAG, the binding signal is reported as 0.0732 % of ANNNNAAN 8-mers. For ACTACAAA, the binding signal was 0.0214 % of ANNNNAAN 8-mers. For AGAACAAG, the binding signal was 0.0221 % of ANNNNAAN 8-mers. For ACTTAAAA, the binding signal was 0.0587 % of ANNNNAAN 8-mers. With AACAGAAC the binding signal was 0.0183 % of ANNNNAAN 8-mers. ACAGGAAT was tested, and the binding signal was 0.0622 % of ANNNNAAN 8-mers. ACTGAAAG was tested, and the binding signal was 0.0172 % of ANNNNAAN 8-mers. With ATTCGAAC the binding signal was 0.0351 % of ANNNNAAN 8-mers. For ACGCGAAC, the binding signal was 0.0103 % of ANNNNAAN 8-mers. In the case of ACTGTAAG, the binding signal is reported as 0.0225 % of ANNNNAAN 8-mers. With AAAGGAAT the binding signal was 0.0953 % of ANNNNAAN 8-mers. With ATGAGAAA the binding signal was 0.0755 % of ANNNNAAN 8-mers. For AATAGAAA, the binding signal was 0.0759 % of ANNNNAAN 8-mers. In the case of ATCTAAAT, the binding signal is reported as 0.172 % of ANNNNAAN 8-mers. ACAACAAT was tested, and the binding signal was 0.0248 % of ANNNNAAN 8-mers. For ATCTGAAA, the binding signal was 0.0374 % of ANNNNAAN 8-mers. With AACACAAA the binding signal was 0.0454 % of ANNNNAAN 8-mers. In the case of AATTGAAT, the binding signal is reported as 0.203 % of ANNNNAAN 8-mers. With AGAACAAT the binding signal was 0.0378 % of ANNNNAAN 8-mers. For ATTCTAAT, the binding signal was 0.448 % of ANNNNAAN 8-mers. With ATGAAAAT the binding signal was 0.373 % of ANNNNAAN 8-mers. For AGCGTAAA, the binding signal was 0.0427 % of ANNNNAAN 8-mers.

The sequences below were run against T1, POU2 (OCT2 POU domain) (human, UniProt P09086 175-386) in the same assay as above. Conditions: protein: recombinant; dsDNA, one strand shown.
T1 sequence: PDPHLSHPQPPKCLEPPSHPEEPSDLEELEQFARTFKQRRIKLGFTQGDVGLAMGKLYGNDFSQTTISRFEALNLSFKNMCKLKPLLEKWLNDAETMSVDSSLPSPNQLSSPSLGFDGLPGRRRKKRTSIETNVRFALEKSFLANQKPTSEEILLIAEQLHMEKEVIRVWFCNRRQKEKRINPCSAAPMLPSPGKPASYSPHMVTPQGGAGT
Summary of the method: as §1
In the case of ACTGAAAA, the binding signal is reported as 0.0363 % of ANNNNAAN 8-mers. AGCGAAAG was tested, and the binding signal was 0.0242 % of ANNNNAAN 8-mers. In the case of AGAGCAAT, the binding signal is reported as 0.0443 % of ANNNNAAN 8-mers. ACAAAAAT was tested, and the binding signal was 0.0667 % of ANNNNAAN 8-mers. AGACGAAA was tested, and the binding signal was 0.0472 % of ANNNNAAN 8-mers. In the case of ATGCTAAG, the binding signal is reported as 0.156 % of ANNNNAAN 8-mers. In the case of AACCCAAT, the binding signal is reported as 0.019 % of ANNNNAAN 8-mers. AGCTGAAT was tested, and the binding signal was 0.0725 % of ANNNNAAN 8-mers. With ATCACAAG the binding signal was 0.0334 % of ANNNNAAN 8-mers. With AACGGAAT the binding signal was 0.0949 % of ANNNNAAN 8-mers. For AGTGTAAC, the binding signal was 0.015 % of ANNNNAAN 8-mers. With AAGATAAT the binding signal was 0.203 % of ANNNNAAN 8-mers. For ATTGAAAT, the binding signal was 0.29 % of ANNNNAAN 8-mers. For AAGGAAAT, the binding signal was 0.157 % of ANNNNAAN 8-mers. For ACATGAAC, the binding signal was 0.0334 % of ANNNNAAN 8-mers. With AGTCTAAA the binding signal was 0.0501 % of ANNNNAAN 8-mers. For AATAGAAG, the binding signal was 0.0587 % of ANNNNAAN 8-mers. With AAGAAAAG the binding signal was 0.0633 % of ANNNNAAN 8-mers. ACTACAAA was tested, and the binding signal was 0.0391 % of ANNNNAAN 8-mers. AGAACAAG was tested, and the binding signal was 0.0334 % of ANNNNAAN 8-mers. For ACTTAAAA, the binding signal was 0.0524 % of ANNNNAAN 8-mers. AACAGAAC was tested, and the binding signal was 0.0242 % of ANNNNAAN 8-mers. ACAGGAAT was tested, and the binding signal was 0.0685 % of ANNNNAAN 8-mers. ACTGAAAG was tested, and the binding signal was 0.0196 % of ANNNNAAN 8-mers. ATTCGAAC was tested, and the binding signal was 0.046 % of ANNNNAAN 8-mers. With ACGCGAAC the binding signal was 0.0121 % of ANNNNAAN 8-mers. For ACTGTAAG, the binding signal was 0.027 % of ANNNNAAN 8-mers. With AAAGGAAT the binding signal was 0.124 % of ANNNNAAN 8-mers. With ATGAGAAA the binding signal was 0.0765 % of ANNNNAAN 8-mers. With AATAGAAA the binding signal was 0.0972 % of ANNNNAAN 8-mers. In the case of ATCTAAAT, the binding signal is reported as 0.227 % of ANNNNAAN 8-mers. In the case of ACAACAAT, the binding signal is reported as 0.0305 % of ANNNNAAN 8-mers. For ATCTGAAA, the binding signal was 0.046 % of ANNNNAAN 8-mers. For AACACAAA, the binding signal was 0.0443 % of ANNNNAAN 8-mers. In the case of AATTGAAT, the binding signal is reported as 0.238 % of ANNNNAAN 8-mers. In the case of AGAACAAT, the binding signal is reported as 0.0414 % of ANNNNAAN 8-mers. ATTCTAAT was tested, and the binding signal was 0.532 % of ANNNNAAN 8-mers. For ATGAAAAT, the binding signal was 0.304 % of ANNNNAAN 8-mers. AGCGTAAA was tested, and the binding signal was 0.0455 % of ANNNNAAN 8-mers.
